Screening results deposited in PubChem BioAssay by National Center for Advancing Translational Sciences (NCATS).
RE007 growth inh: qHTS Assay for Inhibitors of the HIV-1 protein Vpr | S. pombe RE007 Vpr strain, BacTiter-Glo ATP luminescence, 24 h | Potency, µM (titrated, usually from 92.2 µM), inactives show at the highest dose activity change, negative = less growth, hits mostly inhibitors | hit rate 0.21% among 360,000 | AID 651644, 2012; active = well fitted falling curve with a large enough effect; inconclusive = small, poorly fitted or top-dose-only effect; inactive = no such curve, though single readings can be large or run the other way; note: potency is the fitted concentration of half-maximal effect; % is set by controls: 0 for no effect and ±100 for the full control effect; nearly all actives have a fitted effect of over 50% in size
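Fission yeast strain RE007, carrying one chromosomally integrated HIV-1 vpr copy, was seeded at OD 0.01 in PMG+AL medium with 23 nL pinned compound. After 24 h at 30 °C and 99% humidity, viability was read by BacTiter-Glo luminescence.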
Tb PYK inh: qHTS of Trypanosoma Brucei Inhibitors; TbPYK enzyme, Kinase-Glo Plus ATP luminescence, 45 min; Potency, µM (highest dose often 76.8 µM), for inactives: at the top dose activity, negative = inhibition, hits mostly inhibitors; hit rate 0.12% among 410,000; pyruvate kinase (Trypanosoma brucei), Q57TT1; active = well fitted curve in the direction sought with a large enough effect; inconclusive = small, poorly fitted or top-dose-only effect, or another doubt; inactive = no such curve, though single readings can be large; an effect the other way counts as inactive or inconclusive; note: potency is the fitted concentration of half-maximal effect; % is set by controls: 0 for no effect and ±100 for the full control effect; nearly all actives have a fitted effect of over 50% in size
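Luminescent Kinase-Glo Plus end-point after 45 min room-temperature reaction of T. brucei pyruvate kinase started with 130 uM ADP (final). Buffer TEA 50 mM pH 7.2 with KCl, MgCl2, BSA, Tween-20; titration-based qHTS with fitted concentration-effect curves.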
LmPK inh: qHTS Assay for Inhibitors of Leishmania Mexicana Pyruvate Kinase (LmPK); purified LmPK, Kinase-Glo ATP luminescence, 1 h; Q27686; hit rate 0.37% among 290,000; Potency, µM (top dose mostly 57.5 µM), for inactives: at the highest dose activity change, negative = inhibition, most hits filed as inhibitors; active = well fitted curve in the direction sought with a large enough effect; inconclusive = small, poorly fitted or top-dose-only effect, or another doubt; inactive = no such curve, though single readings can be large; an effect the other way counts as inactive or inconclusive; note: potency is the fitted concentration of half-maximal effect; % is set by controls: 0 for no effect and ±100 for the full control effect
Target sequence (Q27686 whole entry, looked up): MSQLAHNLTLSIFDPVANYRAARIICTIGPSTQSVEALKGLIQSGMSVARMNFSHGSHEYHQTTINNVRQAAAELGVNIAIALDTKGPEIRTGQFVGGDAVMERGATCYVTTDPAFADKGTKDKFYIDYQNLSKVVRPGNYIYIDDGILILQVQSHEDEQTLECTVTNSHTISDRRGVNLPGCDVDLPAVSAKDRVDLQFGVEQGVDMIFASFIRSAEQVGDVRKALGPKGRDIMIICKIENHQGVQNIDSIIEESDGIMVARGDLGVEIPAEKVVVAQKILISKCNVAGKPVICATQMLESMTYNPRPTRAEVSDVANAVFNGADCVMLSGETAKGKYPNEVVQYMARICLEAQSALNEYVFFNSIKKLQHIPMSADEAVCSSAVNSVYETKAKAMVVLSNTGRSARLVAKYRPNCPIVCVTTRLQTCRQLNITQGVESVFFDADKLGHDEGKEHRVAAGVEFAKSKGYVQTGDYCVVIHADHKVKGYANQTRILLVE
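Pyruvate kinase activity monitored as ATP production (luciferase luminescence). Conditions: 0.1 nM enzyme, 0.5 mM PEP, 0.1 mM ADP, 1 h, RT; normalized against uninhibited and no-enzyme wells.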
NS1 inh: qHTS Assay for Inhibitors of Influenza NS1 Protein Function; Potency, µM (titrated, usually from 46.1 µM), without a hit: at the top dose activity, positive = more growth; hit rate 0.4% among 270,000; note: potency is the fitted concentration of half-maximal effect; actives are rising curves; nearly all actives have a fitted effect of over 50% in size
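In this qHTS, NS1 from influenza A is expressed in budding yeast, where it slows growth. Cells are switched from glucose to 2% galactose medium (pH 6.0, -URA), treated with compound, and growth recovery is read at OD600.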
NS1 inh valid: Assay for Inhibitors of Influenza NS1 Protein Function: Hit Validation; shares compounds with NS1 inh; influenza NS1 function cell assay, 15-point titration; activity change, negative = inhibition, % at 32.9 µM; 1,400 tested, under 10 active; AID 492980, 2010; note: 0% is about no effect
PR8 titer: Assay for Inhibitors of Influenza NS1 Protein Function: Influenza virus replication assay in MDCK cells infected with virus A/PR/8/34; shares compounds with NS1 inh; MDCK infected influenza A/PR/8/34, virus titer TCID50; hits give low values; virus titer (log TCID50), log10 TCID50 at 5 µM; hit rate 30% among 95; AID 504647, 2011; call rule not given here
The depositor's hits bear a star; ? = inconclusive; / = no result shown; [ ] = remark or other dose. Sampled rows, rich in hits. Any-hit rate of the full collection: about 0.77%. Unless noted, calls come from the whole dose curve.

SMILES	RE007 growth inh	Tb PYK inh	LmPK inh	NS1 inh	NS1 inh valid	others
CCCOc1ccc(NC(=O)CC2C(=O)N(c3cccc(OC)c3)C(=O)N2Cc2cccs2)cc1 (stereo unspecified)	/	0.0%	/	/	/
O=[N+]([O-])c1cc(S(=O)(=O)Nc2ccccc2)ccc1N1CCN(c2ccc(O)cc2)CC1	4.6%	-16.9%	-6.0%	14.1µM*	5.6
O=S(=O)(c1ccccc1)c1ccc(NCc2ccco2)cc1	11.2%	-1.6%	8.2%	-5.9%	/
N/C(=N\OC(=O)c1ccc(=O)n(Cc2ccccc2)c1)c1ccccn1	-10.9%	0.6%	-4.3%	-2.9%	/
COC(=O)C1=C(C)NC(C)=C(C(=O)O[C@H]2CCN(Cc3ccccc3)C2)C1c1cccc([N+](=O)[O-])c1 (stereo partly specified)	/	-7.2%	/	/	/
O=C(CSc1nc2ccccc2c(=O)n1-c1ccc(F)cc1)Nc1ccc(C(=O)O)cc1	0.2%	-2.4%	1.4%	14.1µM*	?
CN(C)c1oc(-c2ccc(OCc3ccc(Cl)cc3)cc2)nc1C#N	-7.7%	0.5%	-1.5%	10µM*	-3.3
O=C(O)c1ccccc1	4.1%	-2.4%	/	/	/
COc1ccc(OC)c(S(=O)(=O)N2CCCCC2C(=O)N2CCN(c3ccccn3)CC2)c1 (stereo unspecified)	-5.6%	-12.3%	4.2%	-5.3%	/
COc1ccc(N2C(=O)N3[C@H](c4cccc(C)c4)[C@@H]4C(=O)N(Cc5ccccc5)C(=O)[C@@H]4[C@]3(Cc3ccccc3)C2=O)cc1	-2.1%	0.2%	8.3%	14.1µM*	-10.7	PR8 titer=7.5*
CN(C)c1ccccc1C(=O)c1ccccc1N(C)C	-11.2%	0.3%	11.5%	8.91µM*	5.1
O=C(Nc1ccccc1Oc1ccccc1)c1ccc(Br)o1	-9.1%	1.4%	-9.3%	?	?
Cc1c(/C=N/NC(=O)c2ccc(O)cc2)c2ccccn2c1C(=O)c1ccc(F)cc1	-22.4%	0.2%	2.6%	8.91µM*	-7.8
Cc1cc2cc(CNC(=S)Nc3ccc(OC(F)(F)F)cc3)ccc2[nH]1	-5.7%	0.6%	3.2%	?	16.1
CCc1cccc(C)c1NC(=O)C(NS(=O)(=O)c1ccc2c(c1)CCC(=O)N2)c1ccccc1 (stereo unspecified)	/	0.5%	/	/	/
COC(=O)C1=Nc2ccccc2/C1=C\c1c(O)n(-c2ccc(OC)cc2)c(=O)[nH]c1=O	0.4%	-28.0%	-3.4%	-40.0%	/
CCC(C)NC(=O)c1sc2ncccc2c1-n1c(C)ccc1C (stereo unspecified)	/	-3.2%	/	/	/
O=C(N/N=C/c1ccc2c(c1)OCO2)c1cc(-c2ccc(F)cc2)nc2ccccc12	27.7%	1.9%	2.9%	?	-0.9
CCCc1nc2ccccc2c(=O)n1-c1c(C)n(C)n(-c2ccccc2)c1=O	-2.8%	1.8%	2.0%	4.47µM*	-1.7
CN(CC(=O)N1CCOCC1)Cc1c(Cl)cccc1NC(=O)c1ccccc1	/	-4.8%	/	/	/
Cc1cc(=O)[nH]c2cc3oc4ccccc4c3cc12	/	/	/	-13.6%	/
COc1ccc(-n2nc(C(=O)N(C)C)nc2-c2ccccc2)cc1	6.1%	-1.5%	-5.7%	?	15.7
CCOC(=O)C12CC1/C(=N/O)c1ccccc1O2 (stereo unspecified)	/	/	/	-14.2%	/
CCCOc1ccc(C(=O)NC(=S)Nc2nc3ccc(C)cc3s2)cc1	/	/	-0.8%	11.1%	/
O=S(=O)(c1ccc(Cl)cc1)c1nnn2c1nc(N1CCCCC1)c1sccc12	/	3.0%	/	/	/
SMILES	RE007 growth inh	Tb PYK inh	LmPK inh	NS1 inh	NS1 inh valid	others
COc1ccc(C(=O)n2c(N)nc3ccccc32)cc1OC	-13.6%	-2.0%	-2.3%	-5.3%	/
Cc1ccc(C(=O)N/N=C/c2cc(C)n(-c3ccc(Br)cc3)c2C)cc1[N+](=O)[O-]	28.6%	2.3%	7.8%	10µM*	-19.3	PR8 titer=8.33
CC(=O)Nc1ccc(-c2csc(NC(=O)C3CCN(S(=O)(=O)c4cccs4)CC3)n2)cc1	12.3%	-3.2%	2.0%	12.6µM*	16.1
CCCCCC(O)CCCC(=O)O (stereo unspecified)	-5.3%[18.4 µM]	6.5%	/	-14.6%	/
COc1ccc(-n2nnc(-c3nsc(NC(=O)c4cccs4)n3)c2C)cc1OC	/	1.3%	/	/	/
O=C(NCc1n[nH]c(=S)n1-c1cccc(Cl)c1)c1ccc(S(=O)(=O)N2CCCCC2)cc1	-18.7%	?	11.9%	?	/
O=S(=O)(c1ccc2ccccc2c1)N1CCOCC1	-18.7%	0.0%	-1.5%	4.7%	/
Cc1c(NC(=O)C(C)(C)Oc2ccc(Cl)cc2)cccc1-c1nc2ncccc2o1	/	-1.0%	/	/	/
Cn1c(N)c(C(=O)COC(=O)c2cc(C3CC3)nc3ccccc23)c(=O)n(Cc2ccccc2)c1=O	20.1%	2.6%	-0.5%	11.2µM*	9.9
CCCNC(=O)c1ccc2snnc2c1	-4.9%	-3.7%	0.4%	1.8%	/
CCCOc1ccc(CCc2n[nH]c(=S)n2Cc2ccccc2)cc1	22.1%	?	?	11.1%	/
N#CC1=C(N)OC2=C(CC/C2=C\c2ccccc2)C1c1ccccc1 (stereo unspecified)	-23.5%	-0.6%	2.4%	0.891µM*	?
CCN(CC)C(=O)Nc1ccc(OC[C@H](O)CNC(C)(C)C)c(C(C)=O)c1	/	-7.5%	/	/	/
O=C(N/N=C/c1cccc([N+](=O)[O-])c1)c1cc(-c2ccc3c4c(cccc24)CC3)n[nH]1	-7.1%	1.0%	3.0%	?	-20.6
C=CCN1CC[C@]23c4c5ccc(O)c4OC2C(=O)CC[C@@]3(O)C1C5 (stereo partly specified)	2.4%	-0.5%	-4.5%	12.6µM*	-16.8
Cc1ccccc1-c1nc(CS(=O)CC(=O)N2CCC3(CC2)OCCO3)c(C)o1 (stereo unspecified)	-7.2%	-3.8%	0.0%	1.12µM*	4.8	PR8 titer=8.33
NC(=O)c1ccccc1NC(=O)/C=C/c1cccc(Cl)c1	-11.7%[3.69 µM]	/	0.0%	-7.8%	/
CN(N=O)c1ccc(O)c(O)c1	/	/	/	5.01µM*	20.6
COCCn1nnnc1C(c1cc2ccc(OC)cc2[nH]c1=O)N1CCN(C2CCCCC2)CC1 (stereo unspecified)	-17.0%	-1.4%	0.4%	4.47µM*	-12.6	PR8 titer=7.5*
Cc1nc2ccc(NC(=O)Cc3c(F)cccc3Cl)cc2s1	1.5%	2.5%	1.5%	3.98µM*	3.6
COc1cccc(NC(=O)CC2S/C(=N\S(=O)(=O)c3ccccc3)N(c3ccccc3)C2=O)c1 (stereo unspecified)	-3.1%	5.1%	0.4%	10µM*	19.6
CCOc1ccc(C2N(c3ccc(OC)cc3)C(=O)C3CCCN32)cc1OC (stereo unspecified)	-0.1%	-1.5%	-0.7%	25.3%	/
CC(=O)Oc1ccc2c3c1OC1[C@@H](OC(C)=O)C=C[C@H]4[C@H](C2)N(C)CC[C@]314 (stereo partly specified)	/	8.9%	/	/	/
